Experimental findings from the OligoGym collection are described below.
Further: reference of the scale not given here.

For one experiment, the target named is L1TD1. The experiment can be described thus: pooled miR-30 sensor sort-seq; sequence = guide strand. Conditions: shRNA.
Sequence TTGGATGTTAGTTCTTCTGTGT came in with a sensor-assay potency score (higher = more potent) of 0.173. In turn, TTCTTTGACAAATTCATCCTCT showed a sensor-assay potency score (higher = more potent) of 0.858. In the case of TTTGATCTTCTAGACTGTCTAT, the sensor-assay potency score (higher = more potent) is -0.16.

Turning to TACTTCTCAAGTTTTCTTCTGT, the sensor-assay potency score (higher = more potent) worked out at 0.707. Same read-out and setting: under TCTTTCTTCAAGTATGTCCATT stands -0.922; under TATTTCTCCAGCTCTATGCTTT, -0.459.

In the case of ATTTGCTGAAACTCTGTCCTAC, the sensor-assay potency score (higher = more potent) was 0.491.

The sequence TTGAATTTCCATTAAGACCTTA registered a sensor-assay potency score (higher = more potent) of 0.102. On the same count and under the same terms, next, TTGATCTTCTAGACTGTCTATT: -0.179; ATCATTACTATTGTATTCGTTA: -0.576.

Another experiment has as its target LAMA2. The description is as above. Conditions: shRNA.
TTAAGTAACAATACATTAGTAT registered a sensor-assay potency score (higher = more potent) of -0.0119. For TTTGTGAGCAAACATCATCAAG, the sensor-assay potency score (higher = more potent) is -1.56. On to TATCCAAGAAGTCTTCTCGGGT, for which the sensor-assay potency score (higher = more potent) is -0.905. TTACATAATAGGCCTGTCCAGT had a sensor-assay potency score (higher = more potent) of -0.57.

TACATCTTTAGCTGTGTCGTTG registered a sensor-assay potency score (higher = more potent) of -0.19. Sequence TAGTTTATTGTAATTCTTCTTC gave a sensor-assay potency score (higher = more potent) of -0.313. Take TTACATATCAGACAGGAGCCAG: the sensor-assay potency score (higher = more potent) is -0.545. In the case of TAAATGTCAACTGTCCTCCTAC, the sensor-assay potency score (higher = more potent) turned out to be 0.301. In turn, TTTGAGTTTATCTATTAGCCGG showed a sensor-assay potency score (higher = more potent) of -0.671.

Consider TTGATTGCAGATTCGACACTGC, for which the sensor-assay potency score (higher = more potent) was 0.517. The sequence TTGAGTTTATCTATTAGCCGGT came in with a sensor-assay potency score (higher = more potent) of 0.45.

Take TTTATTGTAATTCTTCTTCAGG: the sensor-assay potency score (higher = more potent) is -0.611.

Another experiment addresses LAMB3. The experiment is described as above. The following applies: shRNA.
TTTTTTGACTTTGAGTTGCTGG showed a sensor-assay potency score (higher = more potent) of 0.33. As to TATTTTTTCAAACTGCTCCCTC, the sensor-assay potency score (higher = more potent) worked out at 0.433. Turning to TAGGTCACAGCGCTCTCCCTGC, the sensor-assay potency score (higher = more potent) is -0.878. TTTGCATCTAGGATCCGGGAGG had a sensor-assay potency score (higher = more potent) of -1.03. Consider TCTGACATCTTCCTCCATCTGG, for which the sensor-assay potency score (higher = more potent) is -0.297. Consider TTATTCTCTCAAATCCCTCTTG, for which the sensor-assay potency score (higher = more potent) was -0.105. As for TCTTGAAGCTGGAATCTCCTGT, the sensor-assay potency score (higher = more potent) came out at 0.664. For the sequence TTCTGCAGAACAGTAGCTGAGT, the sensor-assay potency score (higher = more potent) was -0.497. TCTTCTGCAGAACAGTAGCTGA: the sensor-assay potency score (higher = more potent) is -1.16.

TTACTAGCTACACACCAGGGGT returned a sensor-assay potency score (higher = more potent) of -0.82. TTTGACTTTGAGTTGCTGGAAT gave a sensor-assay potency score (higher = more potent) of -0.395. On to TAGGCTGTGCTCAGCATCCGGA, for which the sensor-assay potency score (higher = more potent) was -0.616.

The next experiment concerns the target LAMB4. The experiment is described as above. The following applies: shRNA.
As to TTAGCTGTTTAACTTTTCCTAA, the sensor-assay potency score (higher = more potent) is -0.989.

In turn, TATTGTATCTTTCAGATCTTGA gave a sensor-assay potency score (higher = more potent) of 0.0271.

In the case of TTTGTTAGTCCTGTAGTGCTTG, the sensor-assay potency score (higher = more potent) stood at 0.084.

TTTGACTGTAGAGTCTTGGGTA yielded a sensor-assay potency score (higher = more potent) of 0.734. In the case of TTCACTTATACTTTCGATCTGA, the sensor-assay potency score (higher = more potent) turned out to be 0.249. TAGTCCTGTAGTGCTTGTCTTA showed a sensor-assay potency score (higher = more potent) of -1.22.
